The whole screen tested about 640,000 compounds, of which about 9,300 (1.5%) were called active. This is one part of a sample in which actives are shown more often than they occur. No stated cut-off is given here; in the data, active means inhibition above about 32%; inactive means the rest.

A short description of the experiment: TEAD-YAP interaction inhibition, primary screen, TEAD-YAP interaction inhibitor project, luminescence, HEK-TIYL cells (AID 1259422).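 Further: 0% = median of test compound wells and 100% = reference inhibitor wells.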 The conditions noted are these: TEAD-Gal4/YAP UAS-luciferase luminescence, at 9.12 µM, hits give high values.
Turning to `CC1=CN2C(=N)/C(=C/c3cc(C)n(-c4ccc(F)cc4)c3C)C(=O)N=C2S1`, the inhibition (commonly the change of the read-out against control, counted positive when it falls) is -6.11% (inactive). In the case of `CC(=O)N1CCc2cc(S(=O)(=O)NC3CCCCC3)ccc21`, the inhibition is 10.8% (inactive). `Nc1nc(=O)n(C2OC(CO)C(O)C2O)cc1Br` (centres undefined): the inhibition is 5.2% (inactive).

On to `O=C(Cc1ccsc1)N1CCC2(CC1)CC2C(=O)N1CCN(Cc2ccccc2)CC1` (centres undefined), for which the inhibition was 7.69% (inactive). To `COc1ccc(-n2cc(-c3ccccc3)c3c(NCCc4ccc(S(N)(=O)=O)cc4)ncnc32)cc1` belongs 9.44% (inactive); to `CNC(=O)c1ccc(Cl)c([N+](=O)[O-])c1`, 8.77% (inactive). The figure for `CCOCCCNC(=O)C1CCC(=O)N1C1CCCCC1` (centres undefined) is -0.7% (inactive); for `COc1cc(OC)nc(Oc2cccnc2/C=N/Nc2ccccc2[N+](=O)[O-])n1` it is -11.9% (inactive); for `O=C(NCc1cccc(C(F)(F)F)c1)c1csc(Nc2nccc3ccccc23)n1` it is -0.98% (inactive). For `Cc1ccc(NC(=O)CSc2nc3cc4c(cc3cc2C#N)OCCO4)cc1`, the inhibition was 20.6% (inactive).

As to `Cc1ccc(S(=O)(=O)Oc2ccc(Br)cc2C=O)cc1`, the inhibition was 31.9% (active).

`Cn1c(=O)[nH]c(=O)c2c1nc(N(CCO)Cc1ccccc1)n2Cc1ccccc1Cl`: the inhibition is -2.54% (inactive). To `CC(=O)Oc1cccc(N2C(=O)c3ccc(-c4nc5ccccc5o4)cc3C2=O)c1` belongs -6.42% (inactive); to `N#Cc1c(NC(=O)/C=C/c2cccc([N+](=O)[O-])c2)sc2c1CCCC2`, -1.55% (inactive); to `Cc1cc(NC(=O)c2cccs2)ncc1NC(=O)c1ccccc1F`, -50.5% (inactive). The figure for `CCc1ccc(OCCOCCNCCN)cc1` is 13% (inactive). To `CC[N+]1=C(C)C(C)(C)c2cc(-c3ccccc3)ccc21` belongs 25.8% (inactive); to `CCOC(=O)/C(N=Nc1ccc2c(c1)OCCO2)=C(/O)c1ccc([N+](=O)[O-])cc1`, 88.1% (active); to `CC(=O)Oc1c(C)cc(C)c2ccc(=O)[nH]c12`, -7.29% (inactive). Turning to `COc1ccc(Nc2ccccc2)cc1`, the inhibition is -22.2% (inactive). For `Cc1cc(N2CCN(c3ccccn3)CC2)nc2c(C)cccc12`, the inhibition is 2.36% (inactive). To `Cc1nn(C(=O)N(C)c2ccccc2)c(C)c1Br` belongs 5% (inactive); to `CN1CCN(C(=O)c2ccc(-c3ccc(C(=O)NCCOc4ccccc4)s3)cc2)CC1`, -10.2% (inactive).

With `CCOC(=O)Cn1c(=O)oc2cc(S(=O)(=O)N3CCN(CC)CC3)ccc21`, the inhibition is -3.33% (inactive).

Consider `O=c1oc2ccccc2cc1-c1cn(-c2ccccc2)c(=S)[nH]1`, for which the inhibition was 72.7% (active). To `O=C(Oc1cccc(NC(=O)c2ccccc2Cl)c1)c1ccc(Cl)c(S(=O)(=O)N2CCCCC2)c1` belongs -1.45% (inactive); to `COCCNC(=O)/C(C#N)=C/c1ccc(N2CCOCC2)cc1`, -20.6% (inactive). To `CCOC(=O)N/N=C/c1ccc(OS(=O)(=O)c2ccc(C)cc2)c(OC)c1` belongs 3.61% (inactive); to `COc1ccc(Cl)cc1C1=N/C(=C\c2coc3ccccc3c2=O)C(=O)O1`, 1.35% (inactive). To `Cc1nc2ccccn2c1C(=O)NCc1nc(-c2ccccc2)no1` belongs 36.5% (active). In the case of `N#CC1=C(N)Oc2ccc3ncccc3c2C1c1ccccc1F` (centres undefined), the inhibition was 50.8% (active). To `COc1ccc(Nc2ncc(-c3cccc(NC(C)=O)c3)n3ccnc23)cc1` belongs -67.3% (inactive); to `COc1ccccc1N1C(=O)C2C(C(C)=O)=NN(c3cccc(Cl)c3)C2C1=O` (centres undefined), 2.39% (inactive); to `CCc1nc(SCC(=O)Nc2nc(C)c(C)s2)c2ccccc2n1`, 5.48% (inactive).

Take `CCOc1ccccc1-c1noc(-c2cccs2)n1`: the inhibition is -16.8% (inactive). To `Cc1ccnc(NC(c2ccccc2Cl)c2ccc3cccnc3c2O)c1` (centres undefined) belongs 77.9% (active); to `CC1CCN(S(=O)(=O)c2cc(C(=O)Oc3cccc(NC(=O)c4ccccc4)c3)c(Cl)cc2Cl)CC1`, -2.37% (inactive); to `N#Cc1c(-n2ncnc2-c2ccc3c(c2)OCO3)sc2c1CCCC2`, -2.41% (inactive). To `COC(=O)c1cccc(NS(=O)(=O)c2ccc3ccccc3c2)c1C` belongs -7.45% (inactive); to `O=C(NCC1CCC2(CCN(Cc3ccccc3)CC2)O1)c1ccc(F)c(Cl)c1` (centres undefined), -14.8% (inactive); to `O=C(CN1C(=O)c2ccccc2S1(=O)=O)N1CCN(Cc2ccccc2)CC1`, -9.54% (inactive). The figure for `Cc1cnc(Nc2ccc(C(F)(F)F)cc2)nc1Nc1ccccc1` is 11.3% (inactive); for `CCCCNC(=O)C(=O)NCC1COc2ccccc2O1` (centres undefined) it is -0.58% (inactive). Regarding `COc1cc(C#N)cc(Cl)c1OC(C)=O`, the inhibition was 3.38% (inactive).

Turning to `Cc1ccc(C2SCC(=O)N2c2ccccc2)cc1` (centres undefined), the inhibition is -20.1% (inactive). With `Cc1cc(N2CCCC2)nc(N2CCN(C(=O)c3ccccc3Cl)CC2)n1`, the inhibition is 33.1% (active).

For `COc1ccc(Cl)cc1Nc1ncnc2c1c(-c1ccccc1)cn2-c1ccc(C)cc1`, the inhibition was -0.75% (inactive). The figure for `CN1CCc2nc(NC(=O)c3ccc(Cl)cc3Cl)sc2C1` is -69.8% (inactive). The figure for `Cc1cc(C)cc(NC2=C(N3CCN(C)CC3)C(=O)c3ccccc3C2=O)c1` is 14.2% (inactive); for `Cc1ccc(C2SCC(=O)N2c2ccc(C)cc2)cc1` (centres undefined) it is 35.1% (active); for `COC(=O)c1sc(NC(=O)C2CCCCC2)c(C#N)c1C` it is 1.29% (inactive). For the molecule `CCOc1ccc(C2=CC(c3cc(OC)c(OC)c(OC)c3)n3ncnc3N2)cc1` (centres undefined), the inhibition is 66.9% (active). To `COc1ccc(N=C2SC(C(=O)Nc3ccc(C)cc3C)CC(=O)N2CCc2ccc(OC)c(OC)c2)cc1` (centres undefined) belongs 9.84% (inactive); to `Cc1ccc(Nc2nc(-c3ccc(Cl)cc3)cs2)cc1`, -86.7% (inactive); to `CCn1c(=O)[nH]c(=O)c2c(C(F)(F)F)cc(C(F)(F)F)nc21`, -11.4% (inactive). The figure for `C/C(CC(C)C)=N\NC(=O)c1nnn(-c2nonc2N)c1-c1ccccc1` is -8.99% (inactive); for `Cc1cc(/C=C2/C(=N)N3C=CSC3=NC2=O)c(C)n1-c1ccccc1F` it is 86.4% (active); for `CCC(CO)Nc1ccc2ncc(-c3ccc(N4CCOCC4)cc3)n2n1` (centres undefined) it is -1.73% (inactive). To `CCOC(=O)c1ccc(NC(=O)COc2c(Br)cc(C=O)cc2OC)cc1` belongs -2.35% (inactive); to `Cc1cccc(NC(=O)c2sc3nc4c(cc3c2N)CCC4)c1C`, 36.1% (active); to `CCOC(=O)N1CCN(C(=O)c2cc3cc4ccc(OC)cc4nc3o2)CC1`, -1.56% (inactive). Take `Cc1noc(C)c1NC(=O)N1CCC2(CC1)OCc1ccccc1O2`: the inhibition was -5.79% (inactive).

With `O=C(c1ccc2nc3ccc(Cl)cc3c(=O)n2c1)N1CCN(c2ccccc2)CC1`, the inhibition was 5.05% (inactive).

On to `CSc1ncc(Cl)c(C(=O)N2CCN(c3cccc(Cl)c3)CC2)n1`, for which the inhibition was 39% (active).

The values are drawn from PubChem BioAssay AID1259422 (The Scripps Research Institute Molecular Screening Center, 2018).
